Measured values: PubChem BioAssay (NCATS)
Records with an inconclusive call do not appear. Unless noted, the call rests on the fitted dose curve; in most records, active means well fitted curve in either direction with a large enough effect (not every such curve was filed as active); inconclusive means small, poorly fitted or top-dose-only effect, or another doubt; inactive means flat fitted curve, though single readings scatter.

How the values were obtained:
[1] = AP1 Signaling Pathway (AID 357); conditions: ME-180 AP-1-bla reporter, EGF-induced, beta-lactamase ratio, 5 h; at 17.2 µM (top of the series) unless noted;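 further: ME-180 reporter cells stimulated with EGF at its EC50 level; on the % scale 0 is the no-effect control and ±100 the full control effect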
Summary of the method: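 Read-out was the 460nm/530nm emission ratio (excitation 405nm) after CCF4 loading for 2.5 hours at room temperature. Cells carried an AP-1-driven beta-lactamase reporter, were stimulated with EC50 EGF plus compound for 5 hours, and AC50 values came from titrations.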

[2] = NFAT Signaling Pathway (AID 444); conditions: Jurkat NFAT-bla M1, carbachol, beta-lactamase ratio, 5 h; at 17.2 µM (top of the series) unless noted;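 further: carbachol stimulus at about its EC50 of 1 µM final; on the % scale 0 is the no-effect control and ±100 the full control effect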
Summary of the method: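 Read-out: CCF4 FRET ratio (460 nm/530 nm) after 1 h RT dye loading, used for %activity and AC50 from titration series. Cells: Jurkat NFAT-β-lactamase/M1 line, treated with compound plus 1 uM carbachol for 5 h, 37 °C.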

[3] = Stat Signaling Pathway (AID 446); conditions: ME-180 (cervical carcinoma) SIE beta-lactamase reporter, IL-6 stimulated, 5 h; at 17.2 µM (top of the series) unless noted;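 further: ME-180 cervical cancer cells given 40 pM IL-6 alongside compound; SIE-controlled beta-lactamase reporter measured as 460/530 nm FRET emission ratio; on the % scale 0 is the no-effect control and ±100 the full control effect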
Summary of the method: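 Emission at 460 and 530 nm (excitation 405 nm) reports SIE-controlled beta-lactamase in ME-180 cells. Cells received compound with 40 pM IL-6 for 5 hrs at 37 C; data scaled between 300 pM IL-6 and 125 nM JAK-inhibitor controls.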

[4] = biological target: Glucocorticoid receptor (Homo sapiens) (UniProt P04150); experiment: GR-GFP Redistribution (AID 450;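 active means compounds whose dose series gives a full or clear partial fitted curve of increased nuclear translocation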; further: potency means the concentration at half of the fitted maximal effect)
Chain of Glucocorticoid receptor (Homo sapiens) (P04150 whole entry, looked up): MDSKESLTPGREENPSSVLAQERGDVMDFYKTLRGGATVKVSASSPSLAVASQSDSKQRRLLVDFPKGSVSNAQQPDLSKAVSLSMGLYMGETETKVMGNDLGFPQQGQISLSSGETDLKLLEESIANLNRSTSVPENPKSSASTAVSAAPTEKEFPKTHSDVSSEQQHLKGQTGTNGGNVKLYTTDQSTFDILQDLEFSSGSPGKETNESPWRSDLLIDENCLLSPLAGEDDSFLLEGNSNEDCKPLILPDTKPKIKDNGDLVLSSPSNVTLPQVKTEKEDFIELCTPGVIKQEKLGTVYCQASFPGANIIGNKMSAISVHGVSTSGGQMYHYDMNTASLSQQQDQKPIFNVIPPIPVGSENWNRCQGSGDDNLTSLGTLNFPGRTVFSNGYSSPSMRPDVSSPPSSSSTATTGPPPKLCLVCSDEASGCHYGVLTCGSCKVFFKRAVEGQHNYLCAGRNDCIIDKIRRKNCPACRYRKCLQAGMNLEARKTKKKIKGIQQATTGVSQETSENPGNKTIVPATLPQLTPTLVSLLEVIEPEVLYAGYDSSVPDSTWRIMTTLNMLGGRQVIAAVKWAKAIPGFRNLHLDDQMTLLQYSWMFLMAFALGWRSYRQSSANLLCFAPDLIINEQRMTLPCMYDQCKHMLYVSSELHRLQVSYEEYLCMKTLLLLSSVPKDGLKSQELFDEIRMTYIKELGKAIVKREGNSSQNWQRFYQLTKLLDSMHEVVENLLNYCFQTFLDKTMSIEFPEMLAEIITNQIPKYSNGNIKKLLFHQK

N#Cc1nc(COc2ccc(Br)cc2)oc1NCCN1CCOCC1
inactive: activity change, negative = inhibition [1] -17.9% | activity change, negative = inhibition [2] 10.5% | activity, negative = inhibition [3] 1.36% | Potency [4] > 20.6 µM

C=C(Br)Cn1c(CCCC)nc2ccccc21
inactive: activity change, negative = inhibition [1] -12.4% | activity change, negative = inhibition [2] 1.5% | activity, negative = inhibition [3] 4.16% | Potency [4] > 20.6 µM

CSc1nc(N)nc(SCC(=O)OC(C)C)c1C#N
inactive: activity change, negative = inhibition [1] -15.6% | activity change, negative = inhibition [2] 6.28% | activity, negative = inhibition [3] -5.26% | Potency [4] > 20.6 µM

COC(=O)[C@@H](N)Cc1ccc(O)cc1
inactive: activity change, negative = inhibition [1] -11% | activity change, negative = inhibition [2] -26% | activity, negative = inhibition [3] -6.81% | Potency [4] > 20.6 µM

COc1ccc2nc(/N=C(\N)NC(=O)C(C)(C)C)nc(C)c2c1
inactive: activity change, negative = inhibition [1] 1.33% | activity change, negative = inhibition [2] 0.865% | activity, negative = inhibition [3] 0.61% | Potency [4] > 20.6 µM

CNC(=O)c1cc2ccccc2o1
inactive: activity change, negative = inhibition [1] 8.83% | activity change, negative = inhibition [2] -13.4% | activity, negative = inhibition [3] 2.75% | Potency [4] > 20.6 µM

CCN(CC)CCN1C(=O)C(=O)/C(=C(/O)c2c(C)[nH]c(C(=O)OC)c2C)C1c1ccc(OC)cc1 (centres undefined)
inactive: activity change, negative = inhibition [1] 9.19% | activity change, negative = inhibition [2] 8.2% | activity, negative = inhibition [3] 9.4% | Potency [4] > 20.6 µM

O=C1C=C(O)CC(c2cccs2)C1 (centres undefined)
inactive: activity change, negative = inhibition [1] -0.0121% | activity change, negative = inhibition [2] -1.83% | activity, negative = inhibition [3] -2.06% | Potency [4] > 20.6 µM

CC(=O)c1ccc(C#CC(C)(C)O)s1
inactive: activity change, negative = inhibition [1] 6.06% | activity change, negative = inhibition [2] -7.12% | activity, negative = inhibition [3] 2.81% | Potency [4] > 20.6 µM

CC1(C)CC(=O)C2=C(C1)OC(N)=C(C#N)C2C1C=CCCC1 (centres undefined)
inactive: activity change, negative = inhibition [1] 3.93% | activity change, negative = inhibition [2] 24.4% | activity, negative = inhibition [3] -5.68% | Potency [4] > 20.6 µM

Cc1cccc(C)c1OCC(O)CNS(=O)(=O)c1ccccc1C(=O)N1CCOCC1 (centres undefined)
inactive: activity change, negative = inhibition [1] -8.76% | activity change, negative = inhibition [2] 9% | activity, negative = inhibition [3] 3.91% | Potency [4] > 20.6 µM

CCCCCc1nc2sc3c(c2c(=O)n1N)CCC3
inactive: activity change, negative = inhibition [1] -5.09% | activity change, negative = inhibition [2] -10.1% | activity, negative = inhibition [3] -13% | Potency [4] > 20.6 µM

CCN(CC)CCN1C(=O)C(=O)/C(=C(/O)c2ccc(Cl)cc2)C1c1ccncc1 (centres undefined)
inactive: activity change, negative = inhibition [1] -3.59% | activity change, negative = inhibition [2] 22.9% | activity, negative = inhibition [3] 7.2% | Potency [4] > 20.6 µM

CN1CCC2(CC1)C1CN(C)CC=C1C(C#N)=C(N)C2(C#N)C#N (centres undefined)
inactive: activity change, negative = inhibition [1] 6.27% | activity change, negative = inhibition [2] 13.7% | activity, negative = inhibition [3] 12.8% | Potency [4] > 20.6 µM

CCOC(=O)C1=C(c2ccccc2)NC(SCC(=O)Nc2ccccc2C)=C(C#N)C1c1ccco1 (centres undefined)
inactive: activity change, negative = inhibition [1] -1.47% | activity change, negative = inhibition [2] -6.28% | activity, negative = inhibition [3] -9.31% | Potency [4] > 20.6 µM

O=C1CCCN1c1ccc(S(=O)(=O)NCc2ccco2)cc1
inactive: activity change, negative = inhibition [1] 1.18% | activity change, negative = inhibition [2] -10.1% | activity, negative = inhibition [3] 2.23% | Potency [4] > 20.6 µM

Cc1nc(SCC(N)=O)[nH]c(=O)c1Cc1ccc(OC(C)C)cc1
inactive: activity change, negative = inhibition [1] 12% | activity change, negative = inhibition [2] 1.93% | activity, negative = inhibition [3] 8.12% | Potency [4] > 20.6 µM

Clc1ccc(-c2cn3c(n2)CCC3)cc1
inactive: activity change, negative = inhibition [1] 4.83% | activity change, negative = inhibition [2] -26.9% | activity, negative = inhibition [3] 7.31% | Potency [4] > 20.6 µM

COc1cccc(C2=CC(c3ccccc3)n3nnnc3N2)c1 (centres undefined)
inactive: activity change, negative = inhibition [1] -3.96% | activity change, negative = inhibition [2] -25.6% | activity, negative = inhibition [3] -10.3% | Potency [4] > 20.6 µM

O=C(NCc1ccco1)c1ccc(=O)[nH]n1
inactive: activity change, negative = inhibition [1] -6.2% | activity change, negative = inhibition [2] -1.91% | activity, negative = inhibition [3] -5.82% | Potency [4] > 20.6 µM

c1ccc(CN2CCN(c3nc(-c4ccccn4)nc4ccccc34)CC2)cc1
inactive: activity change, negative = inhibition [1] 14.9% | activity change, negative = inhibition [2] -29% | activity, negative = inhibition [3] 6.73% | Potency [4] > 20.6 µM

O=C(NC1CCS(=O)(=O)C1)N1CCCCC1 (centres undefined)
inactive: activity change, negative = inhibition [1] -10.9% | activity change, negative = inhibition [2] -4.07% | activity, negative = inhibition [3] 9% | Potency [4] > 20.6 µM

Cn1c(Cn2cnc3ccccc32)nc2ccccc21
inactive: activity change, negative = inhibition [1] -1.15% | activity change, negative = inhibition [2] 3.95% | activity, negative = inhibition [3] -2% | Potency [4] > 20.6 µM

CCCCOc1ccc(C(=O)Nc2ccc(N3CCN(C(C)=O)CC3)cc2)cc1
inactive: activity change, negative = inhibition [1] -6.71% | activity change, negative = inhibition [2] 11.1% | activity, negative = inhibition [3] -7.6% | Potency [4] > 20.6 µM

CCOC(=O)c1[nH]c2ccc(C)cc2c1N
inactive: activity change, negative = inhibition [1] -6% | activity change, negative = inhibition [2] -1.75% | activity, negative = inhibition [3] -1.27% | Potency [4] > 20.6 µM

Cc1cc(C)nc(NC(=O)c2ccc(OC(C)C)cc2)n1
inactive: activity change, negative = inhibition [1] -5.46% | activity change, negative = inhibition [2] -4.53% | activity, negative = inhibition [3] -7.33% | Potency [4] > 20.6 µM
